Out of some 48,000 compounds screened, about 13,000 (27%) showed an effect of 50% or more. This is one part of the list.
system: Wolbachia pipientis; assay: Anti-Wolbachia Cell-Based Screen; format: functional; parameters: scale not given: in the data most compounds retested in dose-response had high values; details: 5 µM

SMILES | Percent Effect
CS(=O)(=O)c1ccc(CNC(=O)N2CCC(C(N)=O)C2)cc1 (stereo unspecified) | -0.5949%
O=C(NCC1CCOC1)N1CCN(Cc2ccc3c(c2)CCO3)CC1 (stereo unspecified) | -2.282%
COCCN1Cc2nccn2CC(COCc2csc(C)n2)C1.O=C(O)C(F)(F)F.O=C(O)C(F)(F)F (stereo unspecified) | 102.1%
CN1CCCC(CCCc2cccnc2)(C(N)=O)C1 (stereo unspecified) | 112%
N#Cc1ccc(NCCCOCC2CCOC2)c(F)c1 (stereo unspecified) | -19.41%
CC(C)(C(=O)NCC(N)=O)c1ccccc1F | -10.57%
COc1cc(-c2cc(OC)c(OC)c(OC)c2)ncn1 | 111%
CC(=O)N1CCCN(CCCSc2ccccc2Cl)CC1 | -4.168%
O=C(NCC(O)c1ccc(F)cc1F)c1ccccc1 (stereo unspecified) | 4.07%
Cc1ccc(CN2CCn3cc(CN(C)Cc4ccco4)nc3C2)o1.O=C(O)C(F)(F)F.O=C(O)C(F)(F)F | 18.64%
Fc1cnc(N2CCOCC3(CCCN(c4nncs4)C3)C2)nc1 (stereo unspecified) | -12.3%
COc1ccc(F)cc1NC(=O)NCC1(C)COC1 | 5.652%
COCCNC(=O)[C@@H](C)[C@@H]1CCc2c(C)cc(OCC(=O)O)c(C)c2C1 | -3.996%
CSCCC1c2nc[nH]c2CCN1Cc1[nH]c2ccc(F)cc2c1C (stereo unspecified) | 8.699%
O=C(NC1CC1)N(CCc1ccccc1)C1CCOC1 (stereo unspecified) | -8.792%
Cc1ncsc1C(=O)N(C)CCc1ccncc1 | -1.181%
CCc1nnc(N2CCN(CCc3ccccc3)C(=O)C2)o1 | -17.07%
CC(NCCCn1ccnc1)c1ccc(N2CCCS2(=O)=O)cc1 (stereo unspecified) | -4.666%
O=c1ccc(-n2ccnc2)nn1CCNS(=O)(=O)c1ccc(Br)cc1 | -0.5803%
COCCN1CC(c2nc(CC3CCN(C)CC3)no2)CCC1=O (stereo unspecified) | -7.698%
CC1(C)CC(=O)N(CC(=O)Nc2ccon2)c2ccccc21 | 100.4%
COCc1ccc(C(=O)N2CCCN(c3ccc(F)cc3)CC2)s1 | -6.209%
CN(C)CCN1CC(C(=O)N2CCC(c3cc(=O)[nH]cn3)CC2)CC1=O (stereo unspecified) | 11.42%
CNc1ncccc1CN1CCC1c1cc(N)nc(C)n1 (stereo unspecified) | 93.93%
COc1ccc(N(Cc2ccco2)C(=O)C2CCCO2)cc1F (stereo unspecified) | 12.44%
Cc1cccc(CNC(CN2CCN(C)CC2)c2ccccc2)c1 (stereo unspecified) | 16.68%

SMILES | Percent Effect
CC(NC(=O)c1sccc1C1CC1)c1ccc2c(c1)CC(=O)N2 (stereo unspecified) | -4.532%
O=C1CCC(c2nc(C3CCN(C(=O)Cc4cccs4)CC3)no2)N1 (stereo unspecified) | 131.4%
O=C(CCNC1(c2nccs2)CCCC1)N1CCOCC1 | -14.98%
O=C1NCCN(CC2CC2)C12CCN(Cc1ccc3c(c1)OCO3)CC2 | -10.73%
Cc1cccnc1CNC(=O)NC(C)Cc1c(C)nn(C)c1C (stereo unspecified) | -5.579%
CS(=O)(=O)CCCOc1cccc(-n2cccn2)c1 | -22.07%
CC(C)=CCN1C[C@H]2CC[C@@H]1CN(C(=O)c1ccc3c(c1)OCO3)C2 | 36%
O=C(CCc1nc2cccnc2[nH]1)Nc1cccnc1 | 5.191%
CCc1nc(CN(C)C2CCN(CCn3cc(C#N)cn3)C2)no1 (stereo unspecified) | 10.97%
Cc1cc(C)n(CC2CCCN2CCCS(N)(=O)=O)n1 (stereo unspecified) | -6.761%
O=C(NCc1ccc(-c2ccn[nH]2)cc1)N1CCC(N2CCCC2)C1 (stereo unspecified) | 1.692%
Cc1nnc2n1CCN(CC(=O)NC(C)c1ccc3ccccc3c1)C2 (stereo unspecified) | -2.487%
CC1=C(C#N)C(=O)NC(=O)/C1=C\c1c(C)nn(-c2ccc(Cl)cc2)c1O | 109.3%
Cn1cc2ncn(CCNc3cccnc3)c(=O)c2n1 | -8.591%
CC(C)C(=O)N1CC2(CCN(CC(C)(C)C)CC2)C1.O=C(O)C(F)(F)F | -18.04%
c1cncc(CN2CCC(NCCc3ccc4c(c3)CCO4)CC2)c1 | 11.75%
O=C1N(CCc2ccccc2)CCCC12CCN(C(CO)CO)C2 (stereo unspecified) | -2.358%
Cc1cc(CNCC2(O)CCOCC2)ccc1F | -13.16%
c1cc(-c2nnc([C@H]3CCNC3)o2)ccn1 | -9.06%
O=C(CCc1ccsc1)NCC1CCN(Cc2cccs2)CC1 | -16.57%
Cc1ccsc1[C@@H]1CCN(C(=O)CCc2n[nH]c(C)c2C)C[C@H]1O | 6.25%
Cc1ccc(NC(=O)c2ccc(=O)n(CC(=O)Nc3nccs3)n2)cc1 | 101.8%
CN(Cc1ccsc1)Cc1nc(-c2ccncc2)no1 | -1.44%
N#Cc1ccc(C(=O)N2CCc3c(COCC4CC4)cncc3C2)cc1 | 120.9%
Cc1ccc(F)c(NS(=O)(=O)c2cc(C(=O)O)oc2C)c1 | 98.71%
Cc1cccc(NC(=O)N2CCOCC(CN(C)C)C2)c1C (stereo unspecified) | -12.45%

SMILES | Percent Effect
CC(=O)N1CCN(CCNS(=O)(=O)c2c(F)cccc2F)CC1 | 115.2%
COCc1ccccc1C(=O)N1CCN(C2=NCC(C)(C)S2)CC1 | -20.33%
CC(CNC(=O)NCc1ccsc1)CC1(C)OCCO1 (stereo unspecified) | -12.21%
O=C(c1ccncn1)N1CCO[C@H]2[C@@H](OCc3cccnc3)CC[C@@H]21 | -20.63%
O=C(Nc1cnccn1)[C@H]1CC[C@@H]2[C@@H](CCN2Cc2ccccn2)O1.O=C(O)C(F)(F)F | 79.42%
CCCC(=O)NC(Cc1ccc(C)cc1)c1ccccn1 (stereo unspecified) | -7.589%
CN(C)C(C(=O)NCCSc1ncn[nH]1)c1cccc(F)c1 (stereo unspecified) | -5.881%
CN(CC(=O)N(C)C(c1ccc(Cl)cc1)c1cccnc1)C1CC1 (stereo unspecified) | 97.71%
COc1ccc(CN2CC[C@H](NC(C)=O)[C@@H](O)CC2)c(F)c1 | 118.9%
CC(C)N1CCCn2nc(C(=O)NCCc3ccccn3)cc2C1 | -11.55%
CCN(CC)C(=O)[C@@H]1C[C@H](N)CN1c1nnc(-c2ccccc2)s1 | 5.055%
CCN(Cc1cc(=O)n2cc(Br)ccc2n1)C1CC1 | 1.133%
COCc1noc(C2(c3ccc(F)cc3)CC2)n1 | 1.348%
COc1ccc(C(=O)NC2CC2)c(OC)c1 | 17.15%
COCCN(C)CCN1CC2(CCN(C3CCSC3)CC2)OC1=O (stereo unspecified) | -12.17%
Cn1cc(C(=O)Nc2cccc(CCN3CCCC3)c2)ccc1=O | -2.076%
CCOc1ccc(C(=O)NC2CC2)cc1C | -6.669%
CC(=O)N1CCC2(CC1)CN(C(C)C)c1ccc(F)cc12 | 93.83%
CCc1ccc(CN2CC[C@@H]3CN(S(C)(=O)=O)CCO[C@@H]3C2)o1.O=C(O)C(F)(F)F | 2.069%
Cc1cc(-c2ccccc2C(=O)O)nc(C2CCCCN2C)n1 (stereo unspecified) | 97.78%
Cn1c(CN2CCCC2)nnc1C1CCCN(C(=O)CN2CCCC2)C1 (stereo unspecified) | -18.41%
CCc1noc(CN2CCN(C(=O)c3ccccn3)CC2)n1 | -5.851%
CCC(=O)N1CC[C@@H]2[C@H](CC1)N(Cc1cccc(C)n1)CCS2(=O)=O.O=C(O)C(F)(F)F | -0.9694%
COCCN(Cc1nccs1)C(=O)c1cc(-c2ccc(C)s2)n[nH]1 | -12.01%
COc1ccc(NC(=O)c2cccc(CN3CCCC3C)c2)cc1OC (stereo unspecified) | 8.38%
CC(=O)NCC(=O)NC1CCc2c(ccc(=O)n2CC2CC2)C1 (stereo unspecified) | -21.87%

SMILES | Percent Effect
Cc1ccc(C(=O)N2CCN3C[C@H](Oc4cccc(F)c4)C[C@H]3C2)cn1.O=C(O)C(F)(F)F.O=C(O)C(F)(F)F | 3.581%
Cc1c(Cl)cccc1OCC(=O)NC1(C#N)CCSC1 (stereo unspecified) | -5.269%
Cc1ccccc1OC1CCN(C(=O)CNC(=O)N(C)C)CC1 | 13.16%
CN(C(=O)C1CCCC1)C(c1cccc(F)c1)c1ccccn1 (stereo unspecified) | 96.46%
Cc1noc(CN2CCN(c3cncc(Cl)n3)CC2)n1 | 120%
Cc1nc(CN2C[C@H]3C[C@H](C(=O)NCC4CC4)N(C)[C@H]3C2)cs1.O=C(O)C(F)(F)F.O=C(O)C(F)(F)F.O=C(O)C(F)(F)F | 116.2%
CN1CCN(Cc2cccnc2)C(=O)C12CCN(C1CCOC1)CC2.O=C(O)C(F)(F)F.O=C(O)C(F)(F)F.O=C(O)C(F)(F)F (stereo unspecified) | 20.83%
NC(=O)NC(CC(=O)NCCc1ccc(F)cc1)c1ccccc1 (stereo unspecified) | 2.194%
O=C(Nc1cc2c(cc1Br)OCCO2)NC1CCS(=O)(=O)C1 (stereo unspecified) | -24.26%
CNC(=O)C(C)S(=O)(=O)Cc1csc(-c2cccs2)n1 (stereo unspecified) | -15.96%
CCC[C@H]1CN(Cc2ccc(N(C)C)nc2)C[C@@H]1NC(=O)CO | -10.52%
COc1ccc(CN2CC(O)CN(C(=O)C3CCC3)CC2=O)cc1 (stereo unspecified) | 125.6%
Cc1ccc(CNc2ccn(CCc3ccncc3)n2)s1 | 19.44%
COc1ccc(CN2CCc3ncnc(C4CC4)c3CC2)cc1.O=C(O)C(F)(F)F | 110.6%
COCC1(NC(=O)C(c2ccc(F)cc2)N(C)C)CCCC1 (stereo unspecified) | -2.374%
O=C(NCCO)Nc1ccc(Br)c(F)c1 | -6.574%
CC(C)CN1C[C@H]2CCN(c3ncccn3)CC[C@H]2S1(=O)=O.O=C(O)C(F)(F)F | -7.419%
CCN(C)CC1CCN(C(=O)Nc2ccc(-c3csnn3)cc2)C1 (stereo unspecified) | -9.21%
Cc1nc(NC(=O)CCc2c(C)nc3cc(O)nn3c2C)sc1C | 101.2%
CC(=O)N1CCC(c2cc(C(F)(F)F)nc3nccn23)CC1 | 113.6%
O=C(NCCO)Nc1c(F)cc(F)cc1-c1ccccc1 | 122.6%
CC(C)NC(=O)N1C[C@H]2C[C@H](C(=O)NCc3ccccc3)[C@@H](C1)O2 | -9.895%
COC(=O)c1cc(C(=O)N2CCOCC2(C)C)n(-c2ccccc2)n1 | -5.811%

Reference: ChEMBL document CHEMBL3988442, “University of Dundee, Small-Polar-MMV Screening Library” (2021)
